Whole data set: some 33,000 sequences, median “E-score (-0.5 to 0.5)” near -0.0014, cut for the highest 2% near 0.25. Many of the other results were omitted from the sample, so the highest values are more common in it than they were.
target: T1, Cad1 (UniProt P24813); assay: PBM E-score (8-mer binding enrichment) (E-score (-0.5 to 0.5)); higher = stronger / more preferred TF binding; conditions: protein concentration: 100 nM; construct: GST-full length
T1 sequence: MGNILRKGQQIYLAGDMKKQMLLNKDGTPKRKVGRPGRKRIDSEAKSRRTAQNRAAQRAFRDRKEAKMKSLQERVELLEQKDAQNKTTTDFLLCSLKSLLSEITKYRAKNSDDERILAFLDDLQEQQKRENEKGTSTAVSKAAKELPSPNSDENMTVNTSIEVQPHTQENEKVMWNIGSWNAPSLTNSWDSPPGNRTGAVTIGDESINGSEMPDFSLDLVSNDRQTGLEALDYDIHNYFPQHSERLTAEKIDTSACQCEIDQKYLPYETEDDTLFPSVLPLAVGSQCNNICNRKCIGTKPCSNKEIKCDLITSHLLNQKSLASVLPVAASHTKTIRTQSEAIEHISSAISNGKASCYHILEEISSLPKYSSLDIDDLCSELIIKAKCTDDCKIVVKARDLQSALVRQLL
Procedure: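 Universal 'all 10-mer' protein binding microarrays (Agilent AMADID 015681) probed with GST-tagged S. cerevisiae TFs (full-length or DBD) made by in vitro transcription/translation (PURExpress), about 100-200 nM. Bound TF was detected with fluorescent anti-GST. Each ungapped 8-mer (which stands for itself and its reverse complement) is scored by the PBM enrichment score (E-score), a modified Wilcoxon-Mann-Whitney statistic from -0.5 to +0.5, computed with the Universal PBM Analysis Suite. Scale: above 0.35 generally sequence-specific binding.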

Row | Sequence | PBM E-score
1 | ATCGATGA | 0.13
2 | CCATTATC | 0.0253
3 | AGAATTCG | 0.051
4 | ACTTATCT | 0.0827
5 | TGTACACA | 0.256
6 | CGATTCTC | 0.0405
7 | TAATAAAA | 0.226
8 | AATTAGTG | 0.316
9 | TCAGAAAA | -0.145
10 | CTCCCGCC | -0.163
11 | CAGCGGTC | -0.229
12 | CCGGACTA | -0.0508
13 | ATGTCGAC | 0.276
14 | AATAACGC | -0.0922
15 | CGCTGTAG | -0.0927
16 | AGCACTAC | -0.0732
17 | CGGACGAA | 0.274
18 | CCTGCCCA | -0.0659
19 | AGCTCGCA | 0.0143
20 | AAATTAGT | 0.273
21 | AGATTAAT | 0.16
22 | CGTTAGCC | 0.0683

Row | Sequence | PBM E-score
23 | ATTCCGGA | 0.254
24 | AACACCAG | -0.0336
25 | ATACCATG | -0.0699
26 | TACATTAA | 0.26
27 | GGACGTTA | 0.0449
28 | CTAATTAC | 0.199
29 | CTAACGGC | 0.00942
30 | GAACTTCA | 0.066
31 | GTTAACTA | 0.274
32 | CCGCGCTA | 0.263
33 | CGCTATGA | 0.119
34 | CCCTTTAA | -0.135
35 | GCCACAGC | -0.115
36 | CTCCATGA | 0.0675
37 | CGTAACTA | -0.001
38 | CCGCTTAC | 0.184
39 | CCAGGAAG | -0.131
40 | CTTAGAGC | -0.0659
41 | CCAATTGA | 0.0388
42 | AGAAAAGA | -0.0414
43 | GTAATCTA | 0.268
44 | ATTCAATG | 0.114

Row | Sequence | PBM E-score
45 | CCCGCTCC | -0.37
46 | GTTTGCAA | 0.0869
47 | GCTCGCGA | 0.3
48 | CCTAGCAA | -0.0559
49 | CCAATCGC | 0.0869
50 | GACCACGA | 0.0423
51 | GTAATATA | 0.327
52 | AAGCGCTA | 0.107
53 | GTATAATA | 0.283
54 | CTGAAGAA | -0.18
55 | ATTAGTTG | 0.216
56 | GTATAAAA | 0.18
57 | CCCGCGTC | 0.0369
58 | CATTACAA | 0.277
59 | AATAATAG | 0.077
60 | GGTTAGTA | 0.219
61 | AACCTGCC | -0.164
62 | GTTTATCA | 0.173
63 | CAGCGCTA | 0.157
64 | ATTTGTCC | 0.253
65 | ACCCGCGA | 0.0834
66 | ACATATTG | 0.0269

Row | Sequence | PBM E-score
67 | AGATGGGA | -0.204
68 | TGGAGAAA | -0.151
69 | CCAAATTA | 0.107
70 | AGAGTTGG | -0.0857
71 | CATTAATG | 0.198
72 | AGGTAAAC | 0.105
73 | GATCGCGC | 0.118
74 | GTATATAC | -0.0771
75 | CTAGGTGC | -0.221
76 | AATTTAAT | 0.252
77 | ACGTTTGA | 0.0358
78 | AGTGATTA | 0.287
79 | ATTTAGTC | 0.18
80 | AGGGATCG | -0.207
81 | ACATTTAA | 0.253
82 | TAGTAATA | 0.371
83 | GGGTCCGA | -0.21
84 | TAGCGACA | 0.0174
85 | ATAAGTTC | 0.197
86 | ATTTAATA | 0.316

Source: the supplement of paper PMC3334620
